Assay in all cases: PBM; 200 nM protein, PBS
What all share (conditions): dsDNA, one strand shown

The target of assay [1] is PROP1 (Homo sapiens, UniProt O75360 56-141).
Assay [2] addresses PROP1 (Homo sapiens, UniProt O75360 56-141, R99H).
For assay [3], the target named is PROP1 (Homo sapiens, UniProt O75360 56-141, F88S).
The target in assay [4] is ALX3 (Homo sapiens, UniProt O95076 139-225).
Assay [5] deals with VAX1 (Homo sapiens, UniProt Q5SQQ9 86-172).
In assay [6] the target is VAX1 (Homo sapiens, UniProt Q5SQQ9 86-172, T142I).
Assay [7] addresses VAX1 (Homo sapiens, UniProt Q5SQQ9 86-172, K157R).
Assay [8] deals with T1, NKX2-4 (Homo sapiens, UniProt Q9H2Z4 175-261, R246Q).
T1 sequence: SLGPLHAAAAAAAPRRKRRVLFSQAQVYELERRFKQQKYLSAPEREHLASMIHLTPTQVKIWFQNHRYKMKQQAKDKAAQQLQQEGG

Assay [9] concerns the target ALX3 (Homo sapiens, UniProt O95076 139-225, N203S).

Chain of ALX3 (Homo sapiens, UniProt O95076 139-225) (O95076 139-225): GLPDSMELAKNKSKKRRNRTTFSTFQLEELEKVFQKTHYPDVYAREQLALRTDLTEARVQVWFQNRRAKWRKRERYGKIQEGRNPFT
Chain of PROP1 (Homo sapiens, UniProt O75360 56-141, F88S) (O75360 56-141 F88S): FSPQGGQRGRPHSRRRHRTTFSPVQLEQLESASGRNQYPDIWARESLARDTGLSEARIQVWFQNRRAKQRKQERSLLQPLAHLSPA
Chain of PROP1 (Homo sapiens, UniProt O75360 56-141, R99H) (O75360 56-141 R99H): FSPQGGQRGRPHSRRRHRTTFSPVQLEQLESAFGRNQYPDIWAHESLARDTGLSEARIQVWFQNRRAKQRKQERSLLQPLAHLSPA
Chain of PROP1 (Homo sapiens, UniProt O75360 56-141) (O75360 56-141): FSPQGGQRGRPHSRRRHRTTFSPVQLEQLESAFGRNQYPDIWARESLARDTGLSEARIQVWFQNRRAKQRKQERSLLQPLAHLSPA
Chain of VAX1 (Homo sapiens, UniProt Q5SQQ9 86-172) (Q5SQQ9 86-172): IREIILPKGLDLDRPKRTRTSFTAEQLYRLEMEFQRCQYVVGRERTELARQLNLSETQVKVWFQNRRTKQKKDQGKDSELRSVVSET
Chain of VAX1 (Homo sapiens, UniProt Q5SQQ9 86-172, K157R) (Q5SQQ9 86-172 K157R): as the sequence (Q5SQQ9 86-172) above, with K72R counted along it
Chain of ALX3 (Homo sapiens, UniProt O95076 139-225, N203S) (O95076 139-225 N203S): as the sequence (O95076 139-225) above, with N65S counted along it
Chain of VAX1 (Homo sapiens, UniProt Q5SQQ9 86-172, T142I) (Q5SQQ9 86-172 T142I): as the sequence (Q5SQQ9 86-172) above, with T57I counted along it

CCAGGGTC: the binding signal is 6.75 upbm affinity estimate (log intensity, higher = more binding, comparable within an allelic series) in assay [1]; 6.85 upbm affinity estimate (log intensity, higher = more binding, comparable within an allelic series) in [2]; 6.62 upbm affinity estimate (log intensity, higher = more binding, comparable within an allelic series) in assay [3].
Turning to CTTATAAC, the binding signal in assay [4] was 9.51 upbm affinity estimate (log intensity, higher = more binding, comparable within an allelic series).
As to AAGAATAT, the binding signal in assay [1] was 8.06 upbm affinity estimate (log intensity, higher = more binding, comparable within an allelic series).
Consider CCCGACAC, for which the binding signal in assay [1] was 6.59 upbm affinity estimate (log intensity, higher = more binding, comparable within an allelic series); in [2], 6.79 upbm affinity estimate (log intensity, higher = more binding, comparable within an allelic series); in [5] it was 6.71 upbm affinity estimate (log intensity, higher = more binding, comparable within an allelic series); in assay [3], 6.7 upbm affinity estimate (log intensity, higher = more binding, comparable within an allelic series); in assay [6] it was 6.92 upbm affinity estimate (log intensity, higher = more binding, comparable within an allelic series); in assay [7], 6.92 upbm affinity estimate (log intensity, higher = more binding, comparable within an allelic series).
In the case of AAAATGGG, in assay [1], the binding signal is 7.94 upbm affinity estimate (log intensity, higher = more binding, comparable within an allelic series).
Turning to ATCAAGTA, the binding signal in [8] was 12.9 upbm affinity estimate (log intensity, higher = more binding, comparable within an allelic series).
Consider TAAAAGTA, for which the binding signal in [4] is 9.06 upbm affinity estimate (log intensity, higher = more binding, comparable within an allelic series).
Consider AATTCCGA, for which the binding signal in assay [1] is 8.08 upbm affinity estimate (log intensity, higher = more binding, comparable within an allelic series); in [2], 7.85 upbm affinity estimate (log intensity, higher = more binding, comparable within an allelic series).
As for GGTTGTTA, the binding signal is 9.57 upbm affinity estimate (log intensity, higher = more binding, comparable within an allelic series) in assay [4] and 8.28 upbm affinity estimate (log intensity, higher = more binding, comparable within an allelic series) in assay [9].
Consider ATTTCCTA, for which the binding signal in assay [1] was 7.97 upbm affinity estimate (log intensity, higher = more binding, comparable within an allelic series).
As to GCTAGACC, the binding signal in [1] is 6.61 upbm affinity estimate (log intensity, higher = more binding, comparable within an allelic series); in assay [2], 6.75 upbm affinity estimate (log intensity, higher = more binding, comparable within an allelic series); in [3] it was 6.62 upbm affinity estimate (log intensity, higher = more binding, comparable within an allelic series).
Turning to CATATTGA, the binding signal in [4] was 9.37 upbm affinity estimate (log intensity, higher = more binding, comparable within an allelic series).
Same read-out and setting: to CCAAACAA belongs 8.78 upbm affinity estimate (log intensity, higher = more binding, comparable within an allelic series); to ACTATTAT, 10.4 upbm affinity estimate (log intensity, higher = more binding, comparable within an allelic series).
Same read-out and setting: then GTAATAAC, with 10.7 upbm affinity estimate (log intensity, higher = more binding, comparable within an allelic series).
With CACGTCGC, the binding signal in assay [1] is 6.91 upbm affinity estimate (log intensity, higher = more binding, comparable within an allelic series); in [2], 6.79 upbm affinity estimate (log intensity, higher = more binding, comparable within an allelic series); in [3], 6.8 upbm affinity estimate (log intensity, higher = more binding, comparable within an allelic series).
Take AAAAATAA: the binding signal in [4] is 9.76 upbm affinity estimate (log intensity, higher = more binding, comparable within an allelic series).
On to ATAACATA, for which the binding signal in assay [4] was 9.54 upbm affinity estimate (log intensity, higher = more binding, comparable within an allelic series).
Turning to ATAGAAAA, the binding signal in assay [4] was 8.94 upbm affinity estimate (log intensity, higher = more binding, comparable within an allelic series).
For the sequence ATATTTGC, the binding signal is 8.36 upbm affinity estimate (log intensity, higher = more binding, comparable within an allelic series) in [1]; 7.99 upbm affinity estimate (log intensity, higher = more binding, comparable within an allelic series) in assay [2]; 7.34 upbm affinity estimate (log intensity, higher = more binding, comparable within an allelic series) in assay [3].
As to TGTAGTAA, the binding signal in assay [1] was 8.45 upbm affinity estimate (log intensity, higher = more binding, comparable within an allelic series); in assay [2], 8 upbm affinity estimate (log intensity, higher = more binding, comparable within an allelic series).
Turning to ATTGTGAG, in assay [1], the binding signal is 8.01 upbm affinity estimate (log intensity, higher = more binding, comparable within an allelic series).
Take AACAAGTG: the binding signal in assay [8] is 12.9 upbm affinity estimate (log intensity, higher = more binding, comparable within an allelic series).
GCATTACA: the binding signal in assay [1] was 8.11 upbm affinity estimate (log intensity, higher = more binding, comparable within an allelic series); in [2], 7.66 upbm affinity estimate (log intensity, higher = more binding, comparable within an allelic series).
Turning to ACTCTTGA, in [8], the binding signal was 12.9 upbm affinity estimate (log intensity, higher = more binding, comparable within an allelic series).
For the sequence TCCTTAGA, in [4], the binding signal is 8.33 upbm affinity estimate (log intensity, higher = more binding, comparable within an allelic series).
With AGAGCCGG, the binding signal in assay [1] was 6.81 upbm affinity estimate (log intensity, higher = more binding, comparable within an allelic series); in assay [2], 6.67 upbm affinity estimate (log intensity, higher = more binding, comparable within an allelic series); in assay [3], 6.47 upbm affinity estimate (log intensity, higher = more binding, comparable within an allelic series).
Take CGCGTCCC: the binding signal in assay [1] was 6.69 upbm affinity estimate (log intensity, higher = more binding, comparable within an allelic series); in [2], 6.77 upbm affinity estimate (log intensity, higher = more binding, comparable within an allelic series); in [3] it was 6.52 upbm affinity estimate (log intensity, higher = more binding, comparable within an allelic series).
As to ATTATGGG, the binding signal in assay [1] was 9.26 upbm affinity estimate (log intensity, higher = more binding, comparable within an allelic series); in [2], 8.87 upbm affinity estimate (log intensity, higher = more binding, comparable within an allelic series); in [3], 7.21 upbm affinity estimate (log intensity, higher = more binding, comparable within an allelic series).
As for GGATGCAC, the binding signal in assay [1] was 6.71 upbm affinity estimate (log intensity, higher = more binding, comparable within an allelic series); in assay [2] it was 6.74 upbm affinity estimate (log intensity, higher = more binding, comparable within an allelic series); in assay [3] it was 6.83 upbm affinity estimate (log intensity, higher = more binding, comparable within an allelic series).
With AAGGGAGT, the binding signal in assay [1] was 6.58 upbm affinity estimate (log intensity, higher = more binding, comparable within an allelic series); in [2], 6.7 upbm affinity estimate (log intensity, higher = more binding, comparable within an allelic series); in assay [3] it was 6.82 upbm affinity estimate (log intensity, higher = more binding, comparable within an allelic series).
Regarding CCGACCGG, the binding signal in assay [1] is 6.54 upbm affinity estimate (log intensity, higher = more binding, comparable within an allelic series); in [2], 6.6 upbm affinity estimate (log intensity, higher = more binding, comparable within an allelic series); in [3], 6.35 upbm affinity estimate (log intensity, higher = more binding, comparable within an allelic series).
Regarding GCTCCGCA, the binding signal in assay [1] is 6.82 upbm affinity estimate (log intensity, higher = more binding, comparable within an allelic series); in assay [2] it was 6.82 upbm affinity estimate (log intensity, higher = more binding, comparable within an allelic series); in assay [3], 6.66 upbm affinity estimate (log intensity, higher = more binding, comparable within an allelic series).
For the sequence GGCATGAC, the binding signal was 6.69 upbm affinity estimate (log intensity, higher = more binding, comparable within an allelic series) in assay [1]; 6.75 upbm affinity estimate (log intensity, higher = more binding, comparable within an allelic series) in assay [2]; 6.7 upbm affinity estimate (log intensity, higher = more binding, comparable within an allelic series) in assay [3].
